In PubChem BioAssay (NCATS):
Several values for one entry are separate records, joined by “and”; a condition that tells them apart may be missing. Equal entries are not always repeated. A number with no mark means an inactive call. Results filed as inconclusive are left out. A call without a number means that no potency is given here. Activity calls are given as the source filed them. Unless noted, calls follow the shape of the dose curve; as a rule, active = well fitted curve in the direction sought with a large enough effect; inconclusive = small, poorly fitted or top-dose-only effect, or another doubt; inactive = no such curve, though single readings can be large; an effect the other way counts as inactive or inconclusive.

Columns and labels:
[1] = qHTS profiling for inhibitors of Plasmodium falciparum proliferation (AID 504749); also: potency is read from the fitted curve at half-maximal effect; as to all read-outs here: nearly all actives have a fitted effect of over 60% in size; conditions: P. falciparum in erythrocytes, SYBR Green DNA, 72 h; for activity, negative = inhibition: at 28.7 µM (top of the series)
Summary of the method: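 Infected RBCs, 0.3% parasitemia/2.5% Hct final; cpd 72 h, 37 C, 5% CO2; lysis buffer with saponin/triton/SYBR Green I, o/n RT dark; FI 485/535; norm. to artemisinin (0.29 uM) and DMSO.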

[2] = target: Rap guanine nucleotide exchange factor 4 (Homo sapiens) (UniProt Q8WZA2); test: Confirmatory qHTS for agonist of cAMP-regulated guanine nucleotide exchange factor 4 (EPAC2) (AID 1645884); conditions: EPAC2 GEF activity, Rap1B-BODIPY-GDP fluorescence; series mostly up to 154 µM;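 also: nucleotide exchange releases bodipy-GDP from Rap1 and this lowers its fluorescence; nearly all actives have a fitted effect of over 65% in size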
Sequence of Rap guanine nucleotide exchange factor 4 (Homo sapiens) (Q8WZA2 whole entry, looked up): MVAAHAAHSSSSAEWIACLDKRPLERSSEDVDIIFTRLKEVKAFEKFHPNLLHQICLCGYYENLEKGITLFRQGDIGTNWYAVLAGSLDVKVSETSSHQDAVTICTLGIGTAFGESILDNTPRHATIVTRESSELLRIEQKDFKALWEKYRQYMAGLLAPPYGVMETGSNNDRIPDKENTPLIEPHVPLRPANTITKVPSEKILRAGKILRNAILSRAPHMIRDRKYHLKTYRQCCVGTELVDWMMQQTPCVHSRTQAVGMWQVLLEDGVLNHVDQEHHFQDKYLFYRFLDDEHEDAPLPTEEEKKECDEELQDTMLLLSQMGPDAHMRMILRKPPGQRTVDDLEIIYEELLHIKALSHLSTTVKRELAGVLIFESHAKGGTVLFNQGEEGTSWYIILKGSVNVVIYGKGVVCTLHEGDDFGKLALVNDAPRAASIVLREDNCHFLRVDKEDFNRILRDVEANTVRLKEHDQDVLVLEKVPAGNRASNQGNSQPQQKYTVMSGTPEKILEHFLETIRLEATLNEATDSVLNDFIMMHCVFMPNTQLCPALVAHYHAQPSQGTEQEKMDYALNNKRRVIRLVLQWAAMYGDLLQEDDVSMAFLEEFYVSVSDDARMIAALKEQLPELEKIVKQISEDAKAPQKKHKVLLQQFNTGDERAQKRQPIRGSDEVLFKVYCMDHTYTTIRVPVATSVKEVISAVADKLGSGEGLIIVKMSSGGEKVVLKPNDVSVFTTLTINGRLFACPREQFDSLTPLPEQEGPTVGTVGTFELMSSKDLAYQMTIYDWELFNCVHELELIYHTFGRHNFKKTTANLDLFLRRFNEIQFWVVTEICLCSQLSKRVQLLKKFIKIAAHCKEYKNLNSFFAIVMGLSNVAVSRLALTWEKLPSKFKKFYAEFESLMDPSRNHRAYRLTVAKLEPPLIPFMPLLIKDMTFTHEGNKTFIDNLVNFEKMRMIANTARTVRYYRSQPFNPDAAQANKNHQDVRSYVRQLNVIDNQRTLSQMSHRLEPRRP

[3] = target: Rap guanine nucleotide exchange factor 4 (Homo sapiens) (UniProt Q8WZA2); test: Confirmatory qHTS for antagonist of cAMP-regulated guanine nucleotide exchange factor 4 (EPAC2) (AID 1645885); conditions: EPAC2 Rap1B-BODIPY-GDP exchange fluorescence, biochemical; series mostly up to 114 µM; also: potency is read from the fitted curve at half-maximal effect; nearly all actives have a fitted effect of over 25% in size
[4] = target: Endonuclease 4 (Escherichia coli (strain K12)) (UniProt P0A6C1); test: Counterscreen for APE1 Inhibitors: qHTS Validation Assay for Inhibitors of Endonuclease IV (AID 1708); conditions: E. coli endonuclease IV, DNA cleavage fluorescence; series mostly up to 57.1 µM
Summary of the method: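 qHTS concentration-response format; LOPAC1280 tested under APE1-screen conditions. 2 nM enzyme, 15 min compound preincubation at RT, then 50 nM TAMRA/BHQ-2 abasic substrate; kinetic fluorescence read, three reads at 60 s intervals.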

[5] = qHTS for differential inhibitors of proliferation of Plasmodium falciparum line W2 (AID 1883); conditions: Potency: Plasmodium falciparum W2 proliferation inhibition; series mostly up to 28.7 µM;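 also: parasites grown with compound for 72 h before lysis and staining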; also: potency is read from the fitted curve at half-maximal effect
[6] = target: ATP-dependent DNA helicase Q1 (Homo sapiens) (UniProt P46063); test: qHTS Validation Assay for Inhibitors of RecQ-Like Dna Helicase 1 (RECQ1) (AID 2353); conditions: recombinant RECQ1 helicase DNA unwinding assay; series mostly up to 25.6 µM
Sequence of ATP-dependent DNA helicase Q1 (Homo sapiens) (P46063 whole entry, looked up): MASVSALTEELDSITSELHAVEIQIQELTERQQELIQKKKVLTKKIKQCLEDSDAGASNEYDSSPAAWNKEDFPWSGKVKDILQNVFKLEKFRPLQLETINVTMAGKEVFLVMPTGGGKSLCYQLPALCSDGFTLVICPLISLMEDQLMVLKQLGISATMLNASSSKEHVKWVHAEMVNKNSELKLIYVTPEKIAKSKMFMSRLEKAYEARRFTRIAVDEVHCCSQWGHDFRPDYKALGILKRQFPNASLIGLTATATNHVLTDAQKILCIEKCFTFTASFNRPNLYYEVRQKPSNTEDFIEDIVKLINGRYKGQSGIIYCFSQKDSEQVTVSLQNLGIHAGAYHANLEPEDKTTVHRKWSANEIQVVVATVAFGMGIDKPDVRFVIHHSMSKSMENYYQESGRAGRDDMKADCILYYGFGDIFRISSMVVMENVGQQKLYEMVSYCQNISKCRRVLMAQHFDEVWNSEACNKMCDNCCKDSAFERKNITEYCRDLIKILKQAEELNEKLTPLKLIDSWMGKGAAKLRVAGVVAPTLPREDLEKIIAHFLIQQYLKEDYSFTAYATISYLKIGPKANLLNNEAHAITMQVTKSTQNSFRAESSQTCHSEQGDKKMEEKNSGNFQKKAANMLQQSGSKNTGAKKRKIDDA
Summary of the method: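 50 nM RECQ1T1 preincubated 15 min with compound in Tris pH 8.0 buffer with MgCl2, DTT, Tween-20 and 2.5 ug/ml poly(dI-dC); started with 200 nM TAMRA/BHQ-2 forked duplex and 2 mM ATP. Unwinding read as fluorescence (525/598 nm), two reads 2 h apart.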

[7] = target: Transient receptor potential cation channel subfamily V member 1 (Homo sapiens) (UniProt Q8NER1); test: HTS Assay for Compounds that Act as Enhancers of the Vanilloid Receptor 1 (AID 488979); conditions: TRPV1-expressing cells, enhancer of channel activity, stimulated with capsaicin at EC20; series mostly up to 41.7 µM
Sequence of Transient receptor potential cation channel subfamily V member 1 (Homo sapiens) (Q8NER1 whole entry, looked up): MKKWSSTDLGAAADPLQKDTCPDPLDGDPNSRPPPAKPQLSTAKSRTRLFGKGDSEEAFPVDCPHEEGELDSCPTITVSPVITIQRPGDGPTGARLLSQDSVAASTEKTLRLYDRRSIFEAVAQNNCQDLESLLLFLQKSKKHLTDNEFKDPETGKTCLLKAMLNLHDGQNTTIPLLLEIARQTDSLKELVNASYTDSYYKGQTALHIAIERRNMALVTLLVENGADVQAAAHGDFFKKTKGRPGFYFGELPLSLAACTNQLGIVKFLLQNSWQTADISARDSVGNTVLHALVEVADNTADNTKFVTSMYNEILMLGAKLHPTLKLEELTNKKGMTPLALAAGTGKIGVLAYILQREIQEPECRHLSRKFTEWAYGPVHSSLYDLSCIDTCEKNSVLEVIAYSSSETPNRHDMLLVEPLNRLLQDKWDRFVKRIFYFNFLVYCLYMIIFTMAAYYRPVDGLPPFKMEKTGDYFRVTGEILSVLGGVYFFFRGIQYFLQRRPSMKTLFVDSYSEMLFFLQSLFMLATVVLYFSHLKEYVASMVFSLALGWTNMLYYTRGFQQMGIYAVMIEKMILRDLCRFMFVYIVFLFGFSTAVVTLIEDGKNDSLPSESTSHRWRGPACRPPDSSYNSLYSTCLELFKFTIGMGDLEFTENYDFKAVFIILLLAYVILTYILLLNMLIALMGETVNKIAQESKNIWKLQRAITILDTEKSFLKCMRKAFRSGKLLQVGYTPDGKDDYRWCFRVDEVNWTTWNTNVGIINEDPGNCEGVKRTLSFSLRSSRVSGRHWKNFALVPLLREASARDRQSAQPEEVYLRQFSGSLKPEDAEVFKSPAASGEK
Summary of the method: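 Calcium influx kinetics via Fluo-8 (480/520 nm) in TRPV1-expressing cells, 2000/well cultured overnight at 35.5C. Compound-alone read 3 min (agonist phase), followed by EC20 capsaicin challenge for 2 min (enhancer phase).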

[8] = target: Thyrotropin-releasing hormone receptor (Homo sapiens) (UniProt P34981); test: qHTS for Small Molecule Agonists and Allosteric Enhancers of Human TRH Receptor: Validation Screen for Agonists (AID 493127;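 active = calcium activation more than 3 SD above the typical response in the agonist read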); conditions: TRH receptor agonist cell assay; at 2 µM; hits give high values
Sequence of Thyrotropin-releasing hormone receptor (Homo sapiens) (P34981 whole entry, looked up): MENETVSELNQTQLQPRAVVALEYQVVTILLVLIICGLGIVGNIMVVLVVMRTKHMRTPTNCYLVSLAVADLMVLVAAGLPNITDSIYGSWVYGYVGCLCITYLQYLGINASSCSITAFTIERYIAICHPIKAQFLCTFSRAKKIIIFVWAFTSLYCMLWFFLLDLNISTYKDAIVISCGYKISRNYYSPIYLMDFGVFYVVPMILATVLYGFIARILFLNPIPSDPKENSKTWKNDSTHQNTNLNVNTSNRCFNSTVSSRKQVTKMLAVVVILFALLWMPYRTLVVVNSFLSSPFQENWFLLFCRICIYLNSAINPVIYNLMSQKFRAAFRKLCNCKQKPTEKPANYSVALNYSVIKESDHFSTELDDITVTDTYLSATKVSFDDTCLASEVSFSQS
Summary of the method: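 TRHR cells loaded with fluo-8 calcium dye; FDSS kinetic fluorescence (Ex 480/Em 530) read at 1 s/cycle after 23 nL compound addition. Agonist-mode calcium response recorded before the 10 nM TRH (EC20) addition.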

[9] = target: Galactokinase (Homo sapiens) (UniProt P51570); test: qHTS Validation Assay for Inhibitors of Human Galactokinase (GALK) (AID 493189); conditions: purified human GALK enzyme activity, qHTS 7-point titration; series mostly up to 57.5 µM
Sequence of Galactokinase (Homo sapiens) (P51570 whole entry, looked up): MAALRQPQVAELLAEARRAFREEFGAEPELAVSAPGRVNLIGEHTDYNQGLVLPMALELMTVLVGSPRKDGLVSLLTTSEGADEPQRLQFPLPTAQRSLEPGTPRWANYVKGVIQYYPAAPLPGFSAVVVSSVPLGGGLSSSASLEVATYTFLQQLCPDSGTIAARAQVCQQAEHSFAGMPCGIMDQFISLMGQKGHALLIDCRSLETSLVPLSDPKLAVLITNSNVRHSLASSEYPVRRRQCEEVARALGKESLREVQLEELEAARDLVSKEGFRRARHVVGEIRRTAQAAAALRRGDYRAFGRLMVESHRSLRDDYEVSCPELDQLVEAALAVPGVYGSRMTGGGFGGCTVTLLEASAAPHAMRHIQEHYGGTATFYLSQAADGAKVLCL
Summary of the method: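 Inhibition was measured as remaining ATP, detected by luciferase luminescence after a 1 h room-temperature reaction. Final conditions: 5 nM GALK, 100 uM galactose, 35 uM ATP, pH 8.0 HEPES buffer.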

[10] = target: Cytochrome P450 2C19 (Homo sapiens) (UniProt P33261); test: qHTS Assay for Inhibitors and Substrates of Cytochrome P450 2C19 (AID 899); conditions: recombinant CYP2C19, luciferin-H EGE luminescence; series mostly up to 57.1 µM; also: nearly all actives have a fitted effect of over 60% in size; also: potency is read from the fitted curve at half-maximal effect
Sequence of Cytochrome P450 2C19 (Homo sapiens) (P33261 whole entry, looked up): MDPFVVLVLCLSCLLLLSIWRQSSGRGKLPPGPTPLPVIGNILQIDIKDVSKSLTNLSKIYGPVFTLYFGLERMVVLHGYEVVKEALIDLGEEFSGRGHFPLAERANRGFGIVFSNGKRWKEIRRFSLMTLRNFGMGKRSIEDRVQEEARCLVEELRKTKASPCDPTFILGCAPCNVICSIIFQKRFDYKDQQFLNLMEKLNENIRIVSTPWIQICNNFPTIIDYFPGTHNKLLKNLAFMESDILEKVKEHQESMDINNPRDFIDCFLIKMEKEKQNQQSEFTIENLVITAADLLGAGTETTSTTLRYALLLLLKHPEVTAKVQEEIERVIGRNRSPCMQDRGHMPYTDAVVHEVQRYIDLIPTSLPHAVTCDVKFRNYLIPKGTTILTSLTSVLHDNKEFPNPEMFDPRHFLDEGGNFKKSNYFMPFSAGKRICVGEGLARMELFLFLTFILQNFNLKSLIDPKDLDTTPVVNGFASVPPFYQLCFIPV
Summary of the method: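 5nM enzyme + 10uM Luciferin-H EGE (=KM), 50mM KPO4; cpd pin-transferred, 10 min 37C; NADPH regen, 60 min 37C; stopped w/ luciferin detection reagent, 20 min; luminescence. Normalized to 57uM ketoconazole (AC100).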

**Q.** Which Potency ([1]; parasite line A) does the source give for `Cc1cc(/C=C\c2ccc3cc(N(C)C)ccc3[n+]2C)c(C)n1-c1ccccc1` here?
**A.** 1.58 µM (active)

**Q.** What about the Potency ([1]; parasite line B) of the same compound?
**A.** 1.58 µM (active)

**Q.** For `Cc1cccc2c3c(ccc12)C1=C(C(=O)C3=O)C(C)CO1` (configuration not stated), which Potency [2] is on record?
**A.** inactive

**Q.** For `CC(=O)OC1c2c(ccc3ccc(=O)oc23)OC(C)(C)C1OC(=O)CC(C)C` (configuration not stated), which Potency [2] is on record?
**A.** inactive

**Q.** And the Potency [3]?
**A.** 44.1 µM (active)

**Q.** For `Nc1c2ccccc2nc2ccccc12` (tested in a mixture with another compound), which Potency [2] is on record?
**A.** inactive

**Q.** Which results are given for `CNC(=O)[C@H]1O[C@@H](n2cnc3c(N)ncnc32)[C@H](O)[C@H]1O`?
**A.** outcome [4]: inactive; Potency [5]: inactive; outcome [6]: inactive; outcome [7]: inactive; activation [8]: -0.0625%; outcome [9]: inactive

**Q.** Which outcome [4] does the source give for `Nc1ncnc2c1nc(Br)n2C1O[C@H]2COP(=O)(O)O[C@@H]2C1O` (some centres not stated) here?
**A.** inactive

**Q.** What about the Potency [5] of the same compound?
**A.** 5.62 µM (active)

**Q.** And the outcome [6]?
**A.** inactive

**Q.** What about the outcome [7] of the same compound?
**A.** inactive

**Q.** And the activation [8]?
**A.** 0.688%

**Q.** What about the outcome [9] of the same compound?
**A.** inactive

**Q.** Which Potency [2] does the source give for `CCC(=O)OC1CCC2C3CCc4cc(O)ccc4C3CC[C@]12C` (some centres not stated) here?
**A.** inactive

**Q.** And the Potency [3]?
**A.** 49.4 µM (active)

**Q.** Which Potency [2] does the source give for `COC(=O)c1c(C)c2c(c(C)c1O)OC(=O)c1c(C)c(Cl)c(O)c(Cl)c1O2` here?
**A.** inactive

**Q.** And the Potency [3]?
**A.** 2.48 µM (active) and 2.21 µM (active)

**Q.** Which results are given for `COc1cc(C)c(C(=O)Oc2cc(C)c(C(=O)O)c(O)c2C)c(OC)c1C`?
**A.** Potency [2]: inactive; Potency [3]: 49.4 µM (active)

**Q.** For `C[C@@H](Oc1ccc(Oc2cnc3ccc(Cl)cc3n2)cc1)C(=O)O`, which outcome [4] is on record?
**A.** inactive

**Q.** And the Potency [5]?
**A.** inactive

**Q.** What about the outcome [6] of the same compound?
**A.** inactive

**Q.** What about the outcome [7] of the same compound?
**A.** inactive

**Q.** And the activation [8]?
**A.** -0.0625%

**Q.** And the outcome [9]?
**A.** inactive

**Q.** Which Potency [2] does the source give for `C=C[C@](C)(O)CCC1C(=C)CC(OC(C)=O)C2C(C)(C)CCCC12C` (some centres not stated) here?
**A.** inactive

**Q.** What about the Potency [3] of the same compound?
**A.** 11.1 µM (active)

**Q.** With `COc1ccc2c(c1)[C@@]1(C)CCC[C@](C)(CO)C1CC2` (some centres not stated) as the compound, how does the Potency [2] read?
**A.** inactive

**Q.** And the Potency [3]?
**A.** 39.3 µM (active)

**Q.** Which Potency [2] does the source give for `COC(=O)CC1C2(C)CC34OC5(C)O[C@@]6(C7/C(=C(/OC)C(C)C)C(=O)OC(c8ccoc8)[C@@]7(C)C(OC(=O)C(C)C)C(OC)[C@]6(O5)[C@@]13C)C(OC)[C@]4(OC)C2OC(C)=O` (some centres not stated) here?
**A.** inactive

**Q.** What does the source list for `COc1ccc2c(c1OC)C(=O)OC2C1c2c(cc3c(c2OC)OCO3)CCN1C` (configuration not stated)?
**A.** outcome [4]: inactive; Potency [5]: 14.1 µM (active); outcome [6]: inactive; outcome [7]: inactive; activation [8]: -4.69%; outcome [9]: inactive

**Q.** Which results are given for `CN(C)CCCO[C@H]1C([C@H](O)CO)O[C@@H]2OC(C)(C)O[C@@H]21` (some centres not stated)?
**A.** outcome [4]: inactive; Potency [5]: inactive; outcome [6]: inactive; outcome [7]: inactive; activation [8]: 0.75%; outcome [9]: inactive

**Q.** With `COc1ccccc1CNc1ncncc1-c1ccccc1OC` as the compound, how does the Potency [2] read?
**A.** inactive

**Q.** With `COC(=O)[C@@H]1C2CC3c4[nH]c5cc(OC)ccc5c4CCN3CC2C[C@H](OC(=O)c2cc(OC)c(OC)c(OC)c2)C1OC` (some centres not stated) as the compound, how does the Potency [2] read?
**A.** inactive

**Q.** For `COc1cccc(Nc2ncc3ncc(=O)n(C)c3n2)c1`, which Potency [10] is on record?
**A.** inactive

**Q.** For `COc1ccccc1-c1nccc(NCc2ccccc2)n1`, which Potency [10] is on record?
**A.** 7.94 µM (active)

**Q.** Which Potency [10] does the source give for `COc1ccccc1CNc1ncnc2ccc(-c3ccccc3OC)cc12` here?
**A.** 3.16 µM (active)

**Q.** With `CN1CCN(c2ncncc2-c2ccoc2)CC1` as the compound, how does the Potency [10] read?
**A.** inactive

**Q.** For `Clc1ccccc1-c1ccc2ncnc(NC3CCNCC3)c2c1`, which Potency [10] is on record?
**A.** 3.98 µM (active)

**Q.** Which Potency [10] does the source give for `COc1ccccc1-c1ccc2ncnc(Nc3ccccc3)c2c1` here?
**A.** 5.01 µM (active)

**Q.** For `COc1cccc(-c2ccc3ncnc(NCCc4c[nH]c5ccc(OC)cc45)c3c2)c1`, which Potency [10] is on record?
**A.** 3.16 µM (active)

**Q.** For `Cc1noc(C)c1-c1cncnc1N1CCN(C)CC1`, which Potency [10] is on record?
**A.** inactive

**Q.** Which Potency [10] does the source give for `COCCNc1ncnc2ccc(-c3ccccc3C(F)(F)F)cc12` here?
**A.** 6.31 µM (active)

**Q.** With `COc1ccc(CNc2ncnc3ccc(-c4ccoc4)cc23)c(OC)c1` as the compound, how does the Potency [10] read?
**A.** 7.94 µM (active)

**Q.** Which Potency [10] does the source give for `COc1ccc(CNc2ncnc3ccc(-c4ccc(N(C)C)cc4)cc23)c(OC)c1` here?
**A.** 3.98 µM (active)

**Q.** For `O=C(Cc1cccs1)NC1C(=O)N2C(C(=O)[O-])=C(C[n+]3ccccc3)CSC12` (configuration not stated), which activity, negative = inhibition ([1]; parasite line A) is on record?
**A.** 4.33%

**Q.** And the activity, negative = inhibition ([1]; parasite line B)?
**A.** -24.5%
